According to PubChem BioAssay (NCATS):
Several values for one entry are separate records, joined by “and”; a condition that tells them apart may be missing. Identical values can stand only once. Records with an inconclusive call do not appear. Entries that show only a call come without a potency. A number with no mark means an inactive call. Activity calls are given as the source filed them. Calls follow the shape of the dose curve; as a rule, active = well fitted curve in the direction sought with a large enough effect; inconclusive = small, poorly fitted or top-dose-only effect, or another doubt; inactive = no such curve, though single readings can be large; an effect the other way counts as inactive or inconclusive.

Assays:
[1] = Viability qHTS for spleen associated tyrosine kinase inhibitor (SYKi) naive MV4-11 cells (AID 1963823); also: nearly all actives have a fitted effect of over 40% in size
Summary of the method: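 Compounds were dispensed acoustically onto plates, MV4-11 cells (SYKi-naive) added at 500 per well, and plates incubated 72 hr at 37 C. CellTiter-Glo was added and luminescence measured after 10 min.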

[2] = Cellular viability qHTS for adrenocortical cancer (ACC) cell line SW-13 (AID 1963989); settings: SW-13 ACC cells viability, CellTiter-Glo, 48 h; activity (max response): hits give low values; also: nearly all actives have a fitted effect of over 65% in size;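 as to activity (max response): cells grown in serum-free medium with ITS supplement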
Summary of the method: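 48 h treatment, SW-13 in ITS/DMEM serum-free; doses up to 46 uM; readout CellTiter-Glo luminescence; curve fit four-parameter logistic.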

[3] = Cellular viability qHTS for adrenocortical cancer (ACC) cell line NCI-H295R (AID 1963990); also: nearly all actives have a fitted effect of over 60% in size
Summary of the method: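 Compound titrations (up to 46 uM final) are applied to NCI-H295R cultures for 48 h at 37C. Viable cell number is estimated by CellTiter-Glo signal, normalised to DMSO and doxorubicin controls.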
Potency is read from the fitted curve at half-maximal effect.

| Compound | Potency [1] | activity (max response) [2] | Potency [3] | Potency [2] |
| --- | --- | --- | --- | --- |
| COC(=O)[C@@H]1[C@H]2C[C@H]3c4[nH]c5ccccc5c4CCN3C[C@@H]2CC[C@@H]1O | inactive | -16.5% | inactive | – |
| CN1C(=O)CC(c2ccccc2)C1=O (stereo not given) | inactive | 5.01% | inactive | – |
| CCOc1ccccc1OCCN[C@H](C)Cc1ccc(OC)c(S(N)(=O)=O)c1 | inactive | 2.5% | inactive | – |
| Cc1[nH]c2ccccc2c1CCNCc1ccc(/C=C/C(=O)NO)cc1 | 29.5 nM (active) | – | 112 nM (active) | 251 nM (active) |
| O=C1CC2(CCCC2)CC(=O)N1CCCCN1CCN(c2ncccn2)CC1 | 9440 nM (active) | -4.13% | inactive | – |
| OCc1ccc(Cl)cc1Cl | 6.7 nM (active) | -2% | inactive | – |
| CCCN1CCCC[C@H]1C(=O)Nc1c(C)cccc1C | inactive | 4.43% | inactive | – |
| c1ccc2[nH]ccc2c1 | inactive | 10.5% | inactive | – |
| N#CC1(c2ccc(F)cc2)CCC(=O)CC1 | inactive | 6.7% | inactive | – |
| C[C@@H]1[C@H](O)[C@@H](C)/C=C/C=C/C=C/C=C/C=C/C=C/C=C/[C@H](O[C@@H]2O[C@H](C)[C@@H](O)[C@H](N)[C@@H]2O)C[C@@H]2O[C@](O)(C[C@@H](O)C[C@@H](O)[C@H](O)CC[C@@H](O)C[C@@H](O)CC(=O)O[C@H]1C)C[C@H](O)[C@H]2C(=O)O | inactive | -9.6% | inactive | – |
| C[C@H](CCC(=O)O)[C@H]1CC[C@H]2[C@@H]3[C@H](O)C[C@@H]4C[C@H](O)CC[C@]4(C)[C@H]3CC[C@]12C | inactive | -16.1% | inactive | – |
| CCCCN=C(N)NC(=N)N | inactive | 17.9% | inactive | – |
| Cc1ccc(S(=O)(=O)NC(=O)NC2CCCCCCC2)cc1 | inactive | 11.9% | inactive | – |
| CC(=O)[C@@]1(O)CC[C@H]2[C@@H]3C[C@H](C)C4=CC(=O)C=C[C@]4(C)[C@@]3(F)[C@@H](O)C[C@@]21C | inactive | 3.6% | inactive | – |
| O=C(O)CCn1c2c(c3ccccc31)C[C@H](NS(=O)(=O)c1ccc(F)cc1)CC2 | inactive | -2.29% and -2.36% | inactive | – |
